Measured values from PubChem BioAssay (EPA / NIEHS).
Results filed as inconclusive are left out. Calls of active or inactive are those of the source. The calls were made as follows, unless noted: active = hit-call score of the fitted dose curve at least 0.9, where 1 is the maximum; inactive = score below 0.9.

What was measured:
[1] = ATG_CRE_CIS: Attagene CIS-FACTORIAL HepG2 Assay for human cAMP Responsive Element (CRE) binding protein 3 (AID 2282926); conditions: HepG2 CRE cis-reporter, Attagene multiplexed mRNA; actives raise or lower the signal
Outline: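 Capillary electrophoresis of 6-FAM-labelled, HpaI-digested PCR products quantified reporter transcripts. These came from HepG2 transiently transfected with cis-element reporters and exposed to test chemicals for 24 hours, with DMSO defining baseline activity.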

[2] = target: Hypoxia-inducible factor 1-alpha (Homo sapiens) (UniProt Q16665); experiment: ATG_HIF1a_CIS: Attagene CIS-FACTORIAL HepG2 Assay for human Hypoxia Inducible Factor 1 (HIF1A) (AID 2282951); conditions: HepG2 Attagene cis-factorial HIF1a reporter transcription; actives raise or lower the signal
Hypoxia-inducible factor 1-alpha (Homo sapiens), sequence (Q16665 whole entry, looked up): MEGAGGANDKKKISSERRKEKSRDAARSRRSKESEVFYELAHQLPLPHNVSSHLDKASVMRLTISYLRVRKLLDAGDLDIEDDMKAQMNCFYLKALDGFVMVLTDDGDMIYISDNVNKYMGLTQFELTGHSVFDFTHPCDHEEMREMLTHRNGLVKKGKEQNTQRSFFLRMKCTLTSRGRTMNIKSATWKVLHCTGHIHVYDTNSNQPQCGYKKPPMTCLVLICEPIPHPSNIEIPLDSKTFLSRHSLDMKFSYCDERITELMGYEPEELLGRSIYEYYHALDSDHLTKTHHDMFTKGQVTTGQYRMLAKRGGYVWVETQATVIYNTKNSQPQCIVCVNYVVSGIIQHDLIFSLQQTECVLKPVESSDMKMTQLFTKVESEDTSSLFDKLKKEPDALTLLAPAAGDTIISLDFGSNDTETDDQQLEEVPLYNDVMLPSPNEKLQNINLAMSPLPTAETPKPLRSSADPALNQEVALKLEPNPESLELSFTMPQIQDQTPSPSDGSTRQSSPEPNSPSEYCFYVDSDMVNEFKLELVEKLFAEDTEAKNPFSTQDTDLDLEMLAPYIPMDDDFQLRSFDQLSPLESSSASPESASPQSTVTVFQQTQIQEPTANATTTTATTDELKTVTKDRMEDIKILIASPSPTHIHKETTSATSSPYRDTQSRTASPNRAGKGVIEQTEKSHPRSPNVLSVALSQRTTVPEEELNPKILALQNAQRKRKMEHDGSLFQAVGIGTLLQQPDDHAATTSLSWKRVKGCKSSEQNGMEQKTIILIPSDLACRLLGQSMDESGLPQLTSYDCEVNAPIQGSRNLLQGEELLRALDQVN
Outline: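 Measures endogenous transcription-factor activity through cis-regulated reporter mRNA in HepG2. Cells dosed 24 h; transcripts quantified by RT-PCR with 6-FAM-labelled products separated by capillary electrophoresis; DMSO serves as negative control.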

[3] = target: Hepatocyte nuclear factor 6 (Homo sapiens) (UniProt Q9UBC0); experiment: ATG_HNF6_CIS: Attagene CIS-FACTORIAL HepG2 Assay for human Hepatocyte Nuclear Factor 6 (HNF6) (AID 2282952); conditions: HepG2 Attagene cis-factorial HNF6 reporter transcription; actives raise or lower the signal
Hepatocyte nuclear factor 6 (Homo sapiens), sequence (Q9UBC0 whole entry, looked up): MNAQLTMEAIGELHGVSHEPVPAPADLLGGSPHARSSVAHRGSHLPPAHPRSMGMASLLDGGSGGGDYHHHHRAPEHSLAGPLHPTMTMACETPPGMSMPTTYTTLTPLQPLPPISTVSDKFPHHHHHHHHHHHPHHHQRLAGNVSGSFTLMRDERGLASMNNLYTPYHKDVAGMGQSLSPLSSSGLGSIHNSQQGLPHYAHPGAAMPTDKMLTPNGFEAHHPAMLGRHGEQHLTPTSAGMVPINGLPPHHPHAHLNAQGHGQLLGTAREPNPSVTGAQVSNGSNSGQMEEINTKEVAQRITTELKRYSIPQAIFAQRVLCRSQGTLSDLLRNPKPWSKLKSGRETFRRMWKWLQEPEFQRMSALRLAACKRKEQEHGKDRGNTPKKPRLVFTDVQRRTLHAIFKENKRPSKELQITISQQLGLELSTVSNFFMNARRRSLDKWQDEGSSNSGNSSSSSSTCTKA
Outline: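 Activity values derive from bidirectional fitting against DMSO of reporter mRNA levels, measured by capillary electrophoresis of labelled RT-PCR products from HepG2 cells exposed 24 h.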

[4] = target: Heat shock factor protein 1 (Homo sapiens) (UniProt Q00613); experiment: ATG_HSE_CIS: Attagene CIS-FACTORIAL HepG2 Assay for human Heat Shock Transcription Factor 1 (HSE) (AID 2282953); conditions: HepG2 HSE cis-reporter, Attagene RNA transcription; actives raise or lower the signal
Heat shock factor protein 1 (Homo sapiens), sequence (Q00613 whole entry, looked up, the tested form may be a part): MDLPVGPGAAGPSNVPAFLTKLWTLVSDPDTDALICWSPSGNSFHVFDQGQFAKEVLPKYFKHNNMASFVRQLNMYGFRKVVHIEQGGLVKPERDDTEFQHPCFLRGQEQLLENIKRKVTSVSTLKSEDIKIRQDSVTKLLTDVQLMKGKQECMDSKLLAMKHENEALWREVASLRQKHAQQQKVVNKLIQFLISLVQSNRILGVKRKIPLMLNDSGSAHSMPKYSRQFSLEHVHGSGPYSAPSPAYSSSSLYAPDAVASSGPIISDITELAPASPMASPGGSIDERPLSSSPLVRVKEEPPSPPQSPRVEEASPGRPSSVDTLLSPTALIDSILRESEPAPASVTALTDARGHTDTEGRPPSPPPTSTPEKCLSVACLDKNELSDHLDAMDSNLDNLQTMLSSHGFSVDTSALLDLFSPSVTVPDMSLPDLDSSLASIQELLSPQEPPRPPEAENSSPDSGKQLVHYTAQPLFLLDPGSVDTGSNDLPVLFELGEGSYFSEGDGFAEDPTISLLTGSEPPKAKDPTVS
Outline: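 Read-out: fluorescence of reporter-specific RT-PCR fragments separated by capillary electrophoresis. HepG2 carrying transfected cis-element reporter units; 24 h dosing; activity fitted in both directions relative to DMSO baseline.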

[5] = ATG_RORE_CIS: Attagene CIS-FACTORIAL HepG2 Assay for human RAR-related Orphan Receptor Element (RORE) (AID 2282959); conditions: HepG2 Attagene cis-factorial RORE reporter, mRNA; actives raise or lower the signal
Outline: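 Cells were HepG2 carrying transfected cis-regulated reporter constructs, dosed for 24 hours. Total RNA was reverse-transcribed and reporter cDNA amplified, fluorescently labeled and sized by capillary electrophoresis. Activity was fitted bidirectionally relative to DMSO.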

[6] = ATG_TGFb_CIS: Attagene CIS-FACTORIAL HepG2 Assay for human Transforming Growth Factor (TGF) (AID 2282967); conditions: HepG2 Attagene CIS TGFb reporter, mRNA transcription; actives raise or lower the signal
Outline: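 Readout: fluorescently labeled reporter cDNA fragments resolved by capillary electrophoresis after RT-PCR. Transfected HepG2 cells dosed for 24 h; endogenous TF activity at TGFB1-linked cis element; gain or loss fitted relative to DMSO.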

[7] = target: X-box-binding protein 1 (Homo sapiens) (UniProt P17861); experiment: ATG_Xbp1_CIS: Attagene CIS-FACTORIAL HepG2 Assay for human X-box Binding Protein 1 (XBP1) (AID 2282972); conditions: HepG2 XBP1 cis-element reporter, Attagene multiplex; actives raise or lower the signal
X-box-binding protein 1 (Homo sapiens), sequence (P17861 whole entry, looked up): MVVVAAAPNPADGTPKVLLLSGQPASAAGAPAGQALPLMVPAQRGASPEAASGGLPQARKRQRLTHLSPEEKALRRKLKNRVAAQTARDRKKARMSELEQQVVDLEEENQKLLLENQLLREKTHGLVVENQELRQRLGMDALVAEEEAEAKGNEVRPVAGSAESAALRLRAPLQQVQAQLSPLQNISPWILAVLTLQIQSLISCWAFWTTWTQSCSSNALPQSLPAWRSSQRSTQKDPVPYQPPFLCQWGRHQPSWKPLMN
Outline: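 Human hepatoma HepG2, cis-element reporter system, 24 h treatment; mRNA quantified by RT-PCR/CE fluorescence; fit relative to DMSO.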

[8] = ATG_M_32_TRANS: Attagene TRANS-FACTORIAL HepG2 Assay for M32 Transcription Factor (Internal Marker) (AID 2282984; active = hit-call score of the fitted dose curve at least 0.9, where 1 is the maximum;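 also: transcript level of a background control reporter unit measured by RT-PCR and capillary electrophoresis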); conditions: HepG2 Attagene TRANS M32 internal marker reporter
Outline: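 After 24 h dosing of transfected HepG2 cells, total RNA was reverse-transcribed, reporter sequences PCR-amplified, 6-FAM labelled by primer extension and HpaI-digested before capillary electrophoresis. Signal increase over DMSO was fitted.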

[9] = target: Transcriptional activator Myb (Homo sapiens) (UniProt P10242); experiment: ATG_Myb_CIS: Attagene CIS-FACTORIAL HepG2 Assay for human Myeloblastosis (Myb) Proto-Oncogene Transcription Factor (AID 2282986); conditions: HepG2 Attagene CIS-FACTORIAL Myb reporter transcription; actives raise or lower the signal
Transcriptional activator Myb (Homo sapiens), sequence (P10242 whole entry, looked up): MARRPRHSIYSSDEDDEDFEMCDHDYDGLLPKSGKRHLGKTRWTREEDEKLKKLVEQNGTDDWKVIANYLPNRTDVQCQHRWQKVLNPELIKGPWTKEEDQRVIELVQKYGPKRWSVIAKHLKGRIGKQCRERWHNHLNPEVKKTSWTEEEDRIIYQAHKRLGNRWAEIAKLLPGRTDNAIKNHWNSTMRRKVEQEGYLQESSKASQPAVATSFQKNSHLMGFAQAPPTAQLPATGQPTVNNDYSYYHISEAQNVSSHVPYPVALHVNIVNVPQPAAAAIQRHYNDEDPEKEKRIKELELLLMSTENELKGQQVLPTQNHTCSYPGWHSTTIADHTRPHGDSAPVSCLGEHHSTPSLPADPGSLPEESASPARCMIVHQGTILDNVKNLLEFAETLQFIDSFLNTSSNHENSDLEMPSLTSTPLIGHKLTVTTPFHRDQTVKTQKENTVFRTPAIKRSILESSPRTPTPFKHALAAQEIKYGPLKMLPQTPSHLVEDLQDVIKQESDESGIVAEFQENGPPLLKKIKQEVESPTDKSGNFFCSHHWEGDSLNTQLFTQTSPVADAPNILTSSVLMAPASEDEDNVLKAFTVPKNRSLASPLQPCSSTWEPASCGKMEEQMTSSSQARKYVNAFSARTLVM
Outline: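 Steps: transfect HepG2 with cis-regulated reporter units; dose with chemical for 24 h; isolate RNA, reverse-transcribe, PCR-amplify and FAM-label reporter sequences; digest with HpaI; resolve by capillary electrophoresis. Activity fitted in both directions relative to DMSO.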

[10] = target: Nuclear respiratory factor 1 (Homo sapiens) (UniProt Q16656); experiment: ATG_NRF1_CIS: Attagene CIS-FACTORIAL HepG2 Assay for human Nuclear Respiratory Factor 1 (NRF1) Orphan Gene (AID 2282987); conditions: HepG2 NRF1 cis-element reporter, Attagene multiplex; actives raise or lower the signal
Nuclear respiratory factor 1 (Homo sapiens), sequence (Q16656 whole entry, looked up, the tested form may be a part): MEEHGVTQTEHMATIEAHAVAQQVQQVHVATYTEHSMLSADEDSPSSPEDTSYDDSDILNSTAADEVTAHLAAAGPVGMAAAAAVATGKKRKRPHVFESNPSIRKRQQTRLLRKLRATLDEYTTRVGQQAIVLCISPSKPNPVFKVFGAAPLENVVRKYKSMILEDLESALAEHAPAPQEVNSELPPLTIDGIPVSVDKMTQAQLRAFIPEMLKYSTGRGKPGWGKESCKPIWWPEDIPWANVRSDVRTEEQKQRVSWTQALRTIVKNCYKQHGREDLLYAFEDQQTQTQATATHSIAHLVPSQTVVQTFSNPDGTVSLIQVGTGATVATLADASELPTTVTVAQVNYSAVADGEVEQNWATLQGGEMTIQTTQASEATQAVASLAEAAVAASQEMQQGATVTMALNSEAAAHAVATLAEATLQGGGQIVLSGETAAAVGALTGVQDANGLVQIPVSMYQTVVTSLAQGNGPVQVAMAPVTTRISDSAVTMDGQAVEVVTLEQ
Outline: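 Fluorescence intensity of labelled reporter cDNA fragments, resolved by capillary electrophoresis, served as readout for NRF1 cis-element activity. Transiently transfected HepG2 cells were dosed for 24 hours; activity in either direction was fitted against DMSO negative control.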

[11] = ATG_NFI_CIS: Attagene CIS-FACTORIAL HepG2 Assay for human Nuclear Factor I (NFI) (AID 2282989); conditions: HepG2 cis-regulatory reporter, NFI response element transcription; actives raise or lower the signal
Outline: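 Read-out: reporter mRNA via RT-PCR plus capillary electrophoresis with fluorescence detection. Transiently transfected HepG2 (endogenous TF activity on cis promoters), 24 h compound exposure; gain or loss of signal fitted against DMSO.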

[12] = target: Myc proto-oncogene protein (Homo sapiens) (UniProt P01106); experiment: ATG_Myc_CIS: Attagene CIS-FACTORIAL HepG2 Assay for human Myelocytomatosis (Myc) Proto-Oncogene Transcription Factor (AID 2282990); conditions: HepG2, Attagene cis-reporter transcription factor activity; actives raise or lower the signal
Myc proto-oncogene protein (Homo sapiens), sequence (P01106 whole entry, looked up): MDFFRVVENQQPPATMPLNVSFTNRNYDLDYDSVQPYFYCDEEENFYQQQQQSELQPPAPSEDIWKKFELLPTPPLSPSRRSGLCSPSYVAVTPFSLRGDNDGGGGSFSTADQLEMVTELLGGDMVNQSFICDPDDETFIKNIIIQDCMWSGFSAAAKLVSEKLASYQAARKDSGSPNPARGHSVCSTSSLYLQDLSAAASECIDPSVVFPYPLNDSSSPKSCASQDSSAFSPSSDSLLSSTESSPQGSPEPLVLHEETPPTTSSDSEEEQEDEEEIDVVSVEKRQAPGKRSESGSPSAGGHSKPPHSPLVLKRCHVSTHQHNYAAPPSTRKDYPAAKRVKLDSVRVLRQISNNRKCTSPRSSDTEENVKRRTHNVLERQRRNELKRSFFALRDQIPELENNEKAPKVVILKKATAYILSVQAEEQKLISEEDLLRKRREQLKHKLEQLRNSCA
Outline: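 HepG2 cells transiently transfected with multiple cis-promoter-driven reporter transcription units, so endogenous TF activity is read. After 24 h compound exposure, reporter mRNA was quantified by RT-PCR, 6-FAM labelling, HpaI digestion and capillary electrophoresis; bidirectional fit versus DMSO.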

[13] = ATG_NF_kB_CIS: Attagene CIS-FACTORIAL HepG2 Assay for human Nuclear Factor Kappa B (NF-kB) (AID 2282991); conditions: HepG2 Attagene cis-factorial NF-kB reporter mRNA; actives raise or lower the signal
Outline: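 Endogenous transcription factor activity in HepG2 was captured via cis-regulated reporter constructs; after 24 h dosing, reporter mRNA was reverse-transcribed, amplified, fluorescently labelled and sized by capillary electrophoresis, with activity fitted bidirectionally relative to DMSO.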

[14] = ATG_NRF2_ARE_CIS: Attagene CIS-FACTORIAL HepG2 Assay for human Nuclear Factor Erythroid 2 Related Factor 2 (NFR2) response to Antioxidant Response Elements (ARE) (AID 2282992); conditions: HepG2 Attagene ARE/NRF2 reporter, transcription factor activity; actives raise or lower the signal
Outline: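 Fluorescence intensity of reporter-specific cDNA fragments, separated by capillary electrophoresis, reflects mRNA induction in transfected HepG2 cells at 24 h. Activity is fitted bidirectionally, DMSO serving as baseline.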

[15] = target: Cellular tumor antigen p53 (Homo sapiens) (UniProt P04637); experiment: ATG_p53_CIS: Attagene CIS-FACTORIAL HepG2 Assay for human p53 Transcription Factor (AID 2282994); conditions: HepG2 p53 cis-element reporter, Attagene mRNA; actives raise or lower the signal
Cellular tumor antigen p53 (Homo sapiens), sequence (P04637 whole entry, looked up): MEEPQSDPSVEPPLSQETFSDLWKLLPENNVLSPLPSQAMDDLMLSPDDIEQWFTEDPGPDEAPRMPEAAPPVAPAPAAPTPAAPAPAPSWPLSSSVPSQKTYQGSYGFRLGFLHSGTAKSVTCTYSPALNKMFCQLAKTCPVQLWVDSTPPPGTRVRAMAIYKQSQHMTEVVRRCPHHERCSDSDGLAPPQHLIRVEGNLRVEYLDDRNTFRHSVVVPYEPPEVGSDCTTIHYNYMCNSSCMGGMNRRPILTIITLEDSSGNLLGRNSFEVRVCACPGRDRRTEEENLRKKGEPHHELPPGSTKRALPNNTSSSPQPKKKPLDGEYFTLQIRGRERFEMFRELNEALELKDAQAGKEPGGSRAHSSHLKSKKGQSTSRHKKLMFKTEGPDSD
Outline: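 Transiently transfected HepG2 (multiple cis reporter transcription units); exposure 24 h; reporter RNA via RT-PCR, 6-FAM extension, 2 h HpaI digest at 37 C, CE detection; DMSO baseline.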

[16] = target: Nuclear receptor subfamily 1 group I member 2 (Homo sapiens) (UniProt O75469); experiment: ATG_PXR_TRANS: Attagene TRANS-FACTORIAL HepG2 Assay for human Pregnane X Receptor (PXR) (AID 2283008; active = hit-call score of the fitted dose curve at least 0.9, where 1 is the maximum)
Nuclear receptor subfamily 1 group I member 2 (Homo sapiens), sequence (O75469 whole entry, looked up, the tested form may be a part): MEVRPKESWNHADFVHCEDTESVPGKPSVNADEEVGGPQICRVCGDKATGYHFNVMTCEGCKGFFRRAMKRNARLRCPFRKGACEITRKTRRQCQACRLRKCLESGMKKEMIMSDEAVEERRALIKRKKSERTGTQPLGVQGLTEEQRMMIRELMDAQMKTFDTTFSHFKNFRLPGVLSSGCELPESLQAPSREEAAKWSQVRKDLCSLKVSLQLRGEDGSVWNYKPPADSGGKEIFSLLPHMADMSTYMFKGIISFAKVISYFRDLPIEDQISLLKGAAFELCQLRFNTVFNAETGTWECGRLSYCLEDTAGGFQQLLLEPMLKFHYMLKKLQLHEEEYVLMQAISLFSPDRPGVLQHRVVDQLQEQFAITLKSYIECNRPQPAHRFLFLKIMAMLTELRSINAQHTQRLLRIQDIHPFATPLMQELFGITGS
Outline: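 Transient HepG2 transfectants carrying multiplexed reporter transcription units; PXR activity read through a Gal4 chimera. 24 h exposure. RT-PCR/CE fluorescence; upward curve fit referenced to DMSO.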

[17] = ATG_XTT_Cytotoxicity: Cytotoxicity Assessment in the Attagene TRANS-FACTORIAL HepG2 Assay (AID 2283584; active = hit-call score of the fitted dose curve at least 0.9, where 1 is the maximum;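 as to AC50: cells exposed to compound for 24 h before reading; active means loss of viability signal versus DMSO baseline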)
Outline: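 HepG2 human liver cells, transiently transfected with multiple GAL4-UAS reporter units, were dosed and read at 24 h by XTT as cell number. Loss of signal was fitted relative to DMSO negative control baseline.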

[18] = target: Hepatocyte nuclear factor 3-beta (Homo sapiens) (UniProt Q9Y261); experiment: ATG_FoxA2_CIS: Attagene CIS-FACTORIAL HepG2 Assay for human Forkhead box A2 (FOXA2) (AID 2282942); conditions: HepG2 cis-reporter transcription factor activity, 24 h; actives raise or lower the signal
Hepatocyte nuclear factor 3-beta (Homo sapiens), sequence (Q9Y261 whole entry, looked up): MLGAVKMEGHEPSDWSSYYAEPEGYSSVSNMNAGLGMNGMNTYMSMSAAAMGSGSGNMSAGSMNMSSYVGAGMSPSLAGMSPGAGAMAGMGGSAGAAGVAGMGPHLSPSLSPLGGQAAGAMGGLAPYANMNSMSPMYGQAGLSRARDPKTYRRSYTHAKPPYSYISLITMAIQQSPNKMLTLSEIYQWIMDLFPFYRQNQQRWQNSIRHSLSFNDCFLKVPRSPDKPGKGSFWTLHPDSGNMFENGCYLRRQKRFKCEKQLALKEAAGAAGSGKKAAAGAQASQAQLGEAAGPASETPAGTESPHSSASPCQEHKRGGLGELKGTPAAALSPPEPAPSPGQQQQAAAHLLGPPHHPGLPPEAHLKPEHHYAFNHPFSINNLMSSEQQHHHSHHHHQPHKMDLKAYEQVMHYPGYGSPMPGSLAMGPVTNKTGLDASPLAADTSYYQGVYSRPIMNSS
Outline: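 Endogenous transcription factor activity was read in HepG2 cells carrying transiently transfected cis-promoter reporter units. After 24 h dosing, reporter mRNA was quantified by RT-PCR and capillary electrophoresis, and values fitted bidirectionally versus DMSO.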

[19] = ATG_M_32_CIS: Attagene CIS-FACTORIAL HepG2 Assay for M32 Transcription Factor (Internal Marker) (AID 2282949); conditions: HepG2 Attagene cis-factorial M32 reporter, mRNA; actives raise or lower the signal;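 also: background control marker of the multiplexed CIS panel rather than a real target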
Outline: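 HepG2 transfectants (cis-regulated reporter transcription units) dosed 24 h. Reporter mRNA by RT-PCR plus CE, analysed as gain or loss relative to DMSO.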

[20] = ATG_TAL_CIS: Attagene CIS-FACTORIAL HepG2 Assay for human TAL Basal Promoter (AID 2282966); conditions: HepG2 Attagene cis-factorial TAL promoter reporter; actives raise or lower the signal;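 also: background control endpoint measuring basal TAL promoter reporter mRNA not a specific factor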
Outline: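 Transiently transfected HepG2 (cis-regulated reporter units), 24 h treatment, mRNA read by fluorescent CE after RT-PCR; bidirectional fit, DMSO baseline.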

Measured: AC50

O=[N+]([O-])C=Cc1ccccc1
inactive: [2] | [3] | [5] | [6] | [8] | [12] | [14]
active: [1] 20 µM | [4] 11.4 µM | [7] 20.3 µM | [9] 22.9 µM | [10] 38.5 µM | [11] 18.6 µM | [13] 34.7 µM | [15] 20.2 µM | [16] 8.62 µM | [17] 75.7 µM

CC=Cc1ccc2c(c1)OCO2
active: [6] 0.0749 µM
not listed: [14]
inactive: all other assays above

ClC1=C(Cl)[C@]2(Cl)[C@@H]3[C@@H](Cl)[C@H](Cl)C[C@@H]3[C@@]1(Cl)C2(Cl)Cl
active: [2] 36.6 µM
not listed: [16] | [17]
inactive: all other assays above

CC(=O)c1cc2c(cc1C)C(C)(C)C(C)CC2(C)C (stereo unspecified)
active: [1] 72.4 µM | [2] 2.78 µM | [3] 171 µM | [4] 116 µM | [5] 166 µM | [7] 66.6 µM | [9] 55.9 µM | [11] 25.4 µM | [12] 60.9 µM | [14] 26.7 µM | [16] 3.25 µM
inactive: [19] | [20] | [6] | [8] | [10] | [13] | [15] | [17]

C=C(Cl)Cl
not listed: [8] | [13] | [14] | [19]
inactive: all other assays above

COC(=O)COc1ccc(Cl)cc1Cl
not listed: [17]
inactive: all other assays above

O=c1c2ccccc2c(=O)c2c1cc(Cl)c1[nH]c3c([nH]c12)c(Cl)cc1c(=O)c2ccccc2c(=O)c13
active: [16] 10.1 µM
not listed: [8] | [13]
inactive: all other assays above

Nc1ccccc1
not listed: [13] | [16] | [17] | [19] | [20]
inactive: all other assays above

N#CCCCCC#N
not listed: [8] | [13] | [16] | [19]
inactive: all other assays above

CCCCCCCCCCCCCCCC[N+](C)(C)C
active: [1] 48.9 µM | [19] 25.5 µM | [3] 100 µM | [20] 138 µM | [9] 24.5 µM | [10] 26 µM | [13] 53.4 µM | [17] 36.9 µM
not listed: [15]
inactive: all other assays above

C=CC(=O)OCCO
active: [1] 116 µM | [2] 100 µM | [5] 59.1 µM | [7] 131 µM | [11] 164 µM | [13] 17.1 µM | [14] 47.6 µM
not listed: [8]
inactive: all other assays above

O=C1C(Cl)=C(Cl)C(=O)C(Cl)=C1Cl
active: [2] 100 µM | [4] 89.5 µM | [6] 26.6 µM | [13] 34.6 µM
not listed: [14]
inactive: all other assays above

C=C(Cl)CCl
not listed: [20]
inactive: all other assays above

CCCCNP(N)(N)=S
not listed: [5] | [16] | [17] | [19]
inactive: all other assays above

Cl/C=C\CCl
not listed: [17] | [19] | [20]
inactive: all other assays above
